# Results taken from PubChem BioAssay (Tox21).
# Where “and” joins values, the source holds several entries; their conditions need not be identical. Identical values can stand only once. Records with an inconclusive call do not appear. Where a call stands in place of a potency, no number is given. A structure can be active in one record and inactive in another. Calls of active or inactive are those of the source. Calls come from the whole dose curve; as a rule, active = well fitted curve in the direction sought with a large enough effect in the repeat runs; inconclusive = weak or mixed curves; inactive = no such curve, though single readings can be large; an effect the other way counts as inactive or inconclusive.
# How the values were obtained:
# [1] = qHTS RealTime-Glo MT Cell Viability Assay in HepG2 cells - 40 hour (AID 1224870); note: nearly all actives have a fitted effect of over 50% in size
# Summary of the method: (§1)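 HepG2 cells mixed with RealTime-Glo MT reagents (NanoLuc plus cell-permeant prosubstrate) were seeded at 600 cells/well, incubated 5 h at 37 C/5% CO2, then pinned with compounds in DMSO; nonlytic luminescence tracked viability during 40 h treatment.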
# [2] = A CellTox Green Cytotoxicity Assay to monitor cytotoxicity in HEK293 cells - 40 hour (AID 1224871); note: nearly all actives have a fitted effect of over 45% in size; note: potency is the fitted concentration of half-maximal effect
# Summary of the method: (§2)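 Fluorescence from a DNA-binding dye excluded by viable cells was measured repeatedly in the same HEK293 wells (600 cells/well) during continuous compound exposure at 37 C. Each assay gives one read point: 0, 8, 16, 24, 32 or 40 h.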
# [3] = qHTS RealTime-Glo MT Cell Viability Assay in HEK293 cells - 16 hour (AID 1224872); note: top concentration of the series differs between compounds; nearly all actives have a fitted effect of over 50% in size
# Summary of the method: (§3)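 Assay medium contained NanoLuc luciferase plus cell-permeant prosubstrate, added with HEK293 cells at 600 cells/well. After 5 h at 37 C/5% CO2 compounds were added; plates stayed at 37 C for 40 h with serial luminescence reads.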
# [4] = qHTS RealTime-Glo MT Cell Viability Assay in HepG2 cells - 8 hour (AID 1224873); note: nearly all actives have a fitted effect of over 55% in size
# Summary of the method: as §1
# [5] = qHTS RealTime-Glo MT Cell Viability Assay in HEK293 cells - 40 hour (AID 1224874); conditions: RealTime-Glo luminescence; max response: stronger effect = lower value; note: nearly all actives have a fitted effect of over 50% in size; note: potency is the fitted concentration of half-maximal effect
# Summary of the method: (§4)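 Luminescence, which tracks viable cell number through reduction of the prosubstrate to a NanoLuc substrate, was read over continuous 37 C culture. Cells (600/well) were premixed with reagent and rested 5 h before 23 nL of compound in DMSO was pinned.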
# [6] = A CellTox Green Cytotoxicity Assay to monitor cytotoxicity in HEK293 cells - 24 hour (AID 1224875); note: series mostly up to about 77 µM; nearly all actives have a fitted effect of over 45% in size
# Summary of the method: as §2
# [7] = A CellTox Green Cytotoxicity Assay to monitor cytotoxicity in HepG2 cells - 16 hour (AID 1224876); note: nearly all actives have a fitted effect of over 45% in size; note: potency is the fitted concentration of half-maximal effect
# Summary of the method: (§5)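 Real-time cytotoxicity: fluorescence of a cell-impermeant cyanine dye binding DNA of dead HepG2 cells, measured repeatedly (0–40 h) during compound exposure at 37 C. Cells seeded 600/well with reagent, dosed after 5 h.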
# [8] = qHTS RealTime-Glo MT Cell Viability Assay in HepG2 cells - 32 hour (AID 1224877); note: nearly all actives have a fitted effect of over 55% in size
# Summary of the method: (§6)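 qHTS, HepG2, 600 cells/well, RealTime-Glo (NanoLuc + prosubstrate) added with cells; 5 h preincubation; DMSO compound addition; 37 C; luminescence at 0/8/16/24/32/40 h.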
# [9] = A CellTox Green Cytotoxicity Assay to monitor cytotoxicity in HepG2 cells - 24 hour (AID 1224878); note: nearly all actives have a fitted effect of over 45% in size; note: potency is the fitted concentration of half-maximal effect
# Summary of the method: as §5
# [10] = A CellTox Green Cytotoxicity Assay to monitor cytotoxicity in HepG2 cells - 40 hour (AID 1224879); note: nearly all actives have a fitted effect of over 40% in size; note: potency is the fitted concentration of half-maximal effect
# Summary of the method: as §5
# [11] = qHTS RealTime-Glo MT Cell Viability Assay in HEK293 cells - 0 hour (AID 1224880)
# Summary of the method: as §4
# [12] = A CellTox Green Cytotoxicity Assay to monitor cytotoxicity in HEK293 cells - 32 hour (AID 1224881); note: nearly all actives have a fitted effect of over 40% in size; note: potency is the fitted concentration of half-maximal effect
# Summary of the method: as §2
# [13] = A CellTox Green Cytotoxicity Assay to monitor cytotoxicity in HepG2 cells - 0 hour (AID 1224882); note: nearly all actives have a fitted effect of over 35% in size; note: potency is the fitted concentration of half-maximal effect
# Summary of the method: as §5
# [14] = A CellTox Green Cytotoxicity Assay to monitor cytotoxicity in HepG2 cells - 32 hour (AID 1224883); note: nearly all actives have a fitted effect of over 50% in size; note: potency is the fitted concentration of half-maximal effect
# Summary of the method: as §5
# [15] = qHTS RealTime-Glo MT Cell Viability Assay in HepG2 cells - 16 hour (AID 1224885); note: nearly all actives have a fitted effect of over 50% in size
# Summary of the method: as §6
# [16] = qHTS RealTime-Glo MT Cell Viability Assay in HEK293 cells - 24 hour (AID 1224886)
# Summary of the method: as §3
# [17] = qHTS RealTime-Glo MT Cell Viability Assay in HEK293 cells - 8 hour (AID 1224887)
# Summary of the method: as §4
# [18] = A CellTox Green Cytotoxicity Assay to monitor cytotoxicity in HEK293 cells - 16 hour (AID 1224888); note: nearly all actives have a fitted effect of over 35% in size
# Summary of the method: as §2
# [19] = qHTS RealTime-Glo MT Cell Viability Assay in HepG2 cells - 0 hour (AID 1224889); note: nearly all actives have a fitted effect of over 50% in size
# Summary of the method: as §6
# [20] = A CellTox Green Cytotoxicity Assay to monitor cytotoxicity in HEK293 cells - 8 hour (AID 1224884); note: nearly all actives have a fitted effect of over 35% in size
# Summary of the method: as §2
smiles,measurement,setting,value
C[C@]12CC[C@H](O)CC1=CC[C@@H]1[C@@H]2CC[C@]2(C)C(=O)CC[C@@H]12,outcome,[1],inactive
same,Potency,[2],inactive and 43.6 µM (active)
same,outcome,[3],inactive
same,outcome,[4],inactive
same,max response,[5],-15.5% (inactive)
same,Potency,[6],inactive
same,Potency,[7],inactive
same,outcome,[8],inactive
same,Potency,[9],inactive
same,Potency,[10],49 µM (active) and inactive
same,outcome,[11],inactive
same,Potency,[12],inactive
same,Potency,[13],inactive
same,Potency,[14],inactive
same,outcome,[15],inactive
same,outcome,[16],inactive
same,outcome,[17],inactive
same,Potency,[18],inactive
same,outcome,[19],inactive
CC(C)(C)C(=O)CCl,outcome,[1],inactive
same,Potency,[2],inactive
same,outcome,[3],inactive
same,outcome,[4],inactive
same,max response,[5],4.78% (inactive) and -0.671% (inactive)
same,Potency,[6],inactive
same,Potency,[7],inactive
same,outcome,[8],inactive
same,Potency,[9],inactive
same,outcome,[11],inactive
same,Potency,[12],inactive
same,Potency,[13],inactive
same,Potency,[14],inactive
same,Potency,[20],inactive
same,outcome,[15],inactive
same,outcome,[16],inactive
same,outcome,[17],inactive
same,Potency,[18],inactive
same,outcome,[19],inactive
O=[N+]([O-])c1ccc(Cl)cc1,outcome,[1],inactive
same,Potency,[2],inactive
same,outcome,[3],inactive
same,outcome,[4],inactive
same,max response,[5],4.49% (inactive) and 2.44% (inactive)
same,Potency,[6],inactive
same,Potency,[7],inactive
same,outcome,[8],inactive
same,Potency,[9],inactive
same,Potency,[10],inactive
same,outcome,[11],inactive
same,Potency,[12],inactive
same,Potency,[13],inactive
same,Potency,[14],inactive
same,Potency,[20],inactive
same,outcome,[16],inactive
same,outcome,[17],inactive
same,Potency,[18],inactive
same,outcome,[19],inactive
Nc1cc(Cl)cc(Cl)c1,outcome,[1],inactive
same,Potency,[2],inactive
same,outcome,[3],inactive
same,outcome,[4],inactive
same,max response,[5],-2.18% (inactive) and 1.19% (inactive)
same,Potency,[6],inactive
same,Potency,[7],inactive
same,outcome,[8],inactive
same,Potency,[9],inactive
same,Potency,[10],inactive
same,outcome,[11],inactive
same,Potency,[12],inactive
same,Potency,[13],inactive
same,Potency,[14],inactive
same,outcome,[15],inactive
same,outcome,[16],inactive
same,outcome,[17],inactive
same,Potency,[18],inactive
same,outcome,[19],inactive
COC(=O)Nc1cccc(OC(=O)Nc2cccc(C)c2)c1,outcome,[1],inactive
same,Potency,[2],inactive
same,outcome,[3],inactive
same,outcome,[4],inactive
same,max response,[5],3.85% (inactive) and -5.62% (inactive)
same,Potency,[6],inactive
same,Potency,[7],inactive
same,outcome,[8],inactive
same,Potency,[9],inactive
same,Potency,[10],49 µM (active)
same,outcome,[11],inactive
same,Potency,[12],inactive
same,Potency,[13],inactive
same,Potency,[14],49 µM (active)
same,Potency,[20],inactive
same,outcome,[16],inactive
same,outcome,[17],inactive
same,Potency,[18],inactive
same,outcome,[19],inactive
COc1nc(NC(C)C)nc(NC(C)C)n1,outcome,[1],inactive
same,Potency,[2],inactive
same,outcome,[3],inactive
same,outcome,[4],inactive
same,max response,[5],-0.66% (inactive) and 0.377% (inactive)
same,Potency,[6],inactive
same,Potency,[7],inactive
same,outcome,[8],inactive
same,Potency,[9],inactive
same,outcome,[11],inactive
same,Potency,[12],inactive
same,Potency,[13],inactive
same,Potency,[14],inactive
same,outcome,[16],inactive
same,outcome,[17],inactive
same,Potency,[18],inactive
same,outcome,[19],inactive
CC(C)c1cccc(C(C)C)c1O,outcome,[1],inactive
same,Potency,[2],24.5 µM (active) and 43.6 µM (active) and inactive
same,outcome,[3],inactive
same,outcome,[4],inactive
same,max response,[5],-0.191% (inactive) and -2.39% (inactive) and 0.656% (inactive)
same,Potency,[7],43.6 µM (active) and inactive
same,outcome,[8],inactive
same,Potency,[9],43.6 µM (active) and inactive
same,Potency,[10],43.6 µM (active) and inactive
same,outcome,[11],inactive
same,Potency,[12],24.5 µM (active) and 43.6 µM (active) and inactive
same,Potency,[13],inactive and 43.6 µM (active)
same,Potency,[14],43.6 µM (active) and inactive
same,outcome,[16],inactive
same,outcome,[17],inactive
same,outcome,[19],inactive
CNC(=O)O/N=C/C(C)(C)S(C)(=O)=O,outcome,[1],inactive
same,Potency,[2],inactive
same,outcome,[3],inactive
same,outcome,[4],inactive
same,max response,[5],3.09% (inactive) and 0.619% (inactive)
same,Potency,[6],inactive
same,Potency,[7],inactive
same,outcome,[8],inactive
same,Potency,[9],inactive
same,outcome,[11],inactive
same,Potency,[12],inactive
same,Potency,[13],inactive
same,Potency,[14],inactive
same,outcome,[15],inactive
same,outcome,[16],inactive
same,outcome,[17],inactive
same,outcome,[19],inactive
CNc1cnn(-c2cccc(C(F)(F)F)c2)c(=O)c1Cl,outcome,[1],inactive
same,outcome,[3],inactive
same,outcome,[4],inactive
same,max response,[5],-24.9% (inactive) and -29.1% (inactive)
same,Potency,[6],inactive
same,Potency,[7],inactive
same,outcome,[8],inactive
same,Potency,[9],inactive
same,Potency,[10],inactive
same,outcome,[11],inactive
same,Potency,[12],inactive
same,Potency,[13],inactive
same,Potency,[14],inactive
same,Potency,[20],inactive
same,outcome,[15],inactive
same,outcome,[16],inactive
same,outcome,[17],inactive
same,Potency,[18],inactive
same,outcome,[19],inactive
C[C@H]1C(=O)O[C@@H]2CCN3CC=C(COC(=O)[C@](C)(O)[C@]1(C)O)[C@H]23,outcome,[1],inactive
same,outcome,[3],inactive
same,outcome,[4],inactive
same,max response,[5],-22.4% (inactive) and -7.52% (inactive) and -7.78% (inactive)
same,Potency,[6],inactive
same,Potency,[7],inactive
same,outcome,[8],inactive
same,Potency,[9],inactive
same,Potency,[10],inactive
same,outcome,[11],inactive
same,Potency,[12],inactive
same,Potency,[13],inactive
same,Potency,[14],inactive
same,Potency,[20],inactive
same,outcome,[15],inactive
same,outcome,[16],inactive
same,outcome,[17],inactive
same,Potency,[18],inactive
same,outcome,[19],inactive
ClC(Cl)c1ccccc1,outcome,[1],inactive
same,Potency,[2],inactive
same,outcome,[3],inactive
same,outcome,[4],inactive
same,max response,[5],4.95% (inactive) and 0.497% (inactive)
same,Potency,[6],inactive
same,Potency,[7],inactive
same,outcome,[8],inactive
same,Potency,[9],inactive
same,outcome,[11],inactive
same,Potency,[12],inactive
same,Potency,[13],inactive
same,Potency,[14],inactive
same,Potency,[20],inactive
same,outcome,[15],inactive
same,outcome,[16],inactive
same,outcome,[17],inactive
same,Potency,[18],inactive
same,outcome,[19],inactive
CSc1nnc(C(C)(C)C)c(=O)n1N,outcome,[1],inactive
same,Potency,[2],inactive
same,outcome,[3],inactive
same,outcome,[4],inactive
same,max response,[5],-23.1% (inactive) and -14.9% (inactive)
same,Potency,[6],inactive
same,Potency,[7],inactive
same,outcome,[8],inactive
same,Potency,[9],inactive
same,outcome,[11],inactive
same,Potency,[12],inactive
same,Potency,[13],inactive
same,Potency,[14],inactive
same,outcome,[15],inactive
same,outcome,[16],inactive
same,outcome,[17],inactive
same,outcome,[19],inactive
Sc1ccccc1,outcome,[1],inactive
same,outcome,[3],inactive
same,outcome,[4],inactive
same,Potency,[5],39.4 µM (active)
same,max response,[5],0.339% (inactive) and -2.23% (inactive) and -0.106% (inactive)
same,Potency,[6],inactive
same,Potency,[7],inactive
same,outcome,[8],inactive
same,Potency,[9],inactive and 43.6 µM (active)
same,outcome,[11],inactive
same,Potency,[12],inactive
same,Potency,[13],inactive
same,Potency,[14],inactive and 43.6 µM (active)
same,Potency,[20],inactive
same,outcome,[16],inactive
same,outcome,[17],inactive
same,Potency,[18],inactive
same,outcome,[19],inactive
